Calls of active or inactive are those of the source. The calls were made as follows: active = hit-call score of the fitted dose curve at least 0.9, where 1 is the maximum; inactive = score below 0.9.

The nature of the assay: ATG_NF_kB_CIS: Attagene CIS-FACTORIAL HepG2 Assay for human Nuclear Factor Kappa B (NF-kB) (AID 2282991). The note with it: HepG2 Attagene cis-factorial NF-kB reporter mRNA; actives raise or lower the signal. On the procedure: ATG_CIS is a cell-based, multiplexed-readout assay that uses HepG2, a human liver cell line, with measurements taken at 24 hours after chemical dosing in a 24-well plate.ATG_NF_kB_CIS is one of 52 assay component(s) measured or calculated from the ATG_CIS assay. It is designed to make measurements of mRNA induction, a form of inducible reporter, as detected with fluorescence intensity signals by Reverse transcription polymerase chain reaction (RT-PCR) and Capillary electrophoresis technology.Data from the assay component ATG_NF_kB_CIS was analyzed into 1 assay endpoint. This assay endpoint, ATG_NF_kB_CIS, was analyzed with bidirectional fitting relative to DMSO as the negative control and baseline of activity. Using a type of inducible reporter, measures of mRNA for gain or loss-of-signal activity can be used to understand the reporter gene at the transcription factor-level as they relate to the gene NFKB1. Furthermore, this assay endpoint can be referred to as a primary readout, because this assay has produced multiple assay endpoints where this one serves a reporter gene function. To generalize the intended target to other relatable targets, this assay endpoint is annotated to the dna binding intended target family, where the subfamily is NF-kappa B.
Human liver HepG2 cells are transiently transfected with multiple reporter transcription units (MRTUs) in 6-well plates using FuGene 6 reagent (Roche; 3 ml FuGene/1 mg DNA). The MRTU constructs are regulated by a cis-regulating element (promoter). […] A major difference between the CIS and TRANS system is that in CIS activities of endogenous TFs are measured, whereas the TRANS assay evaluates changes in activities of exogenous, chimeric NR-Gal4 proteins. […] At the end of 24 hour incubation, total RNA was isolated using TriZol reagent (Invitrogen). The isolated RNA is then reverse-transcribed using oligo(dT) primer and Mo-MLV reverse transcriptase (Invitrogen) with DNAse I (Ambion) treatment for 30 min. The one-tenth of the produced cDNA was amplified by PCR using Taq DNA polymerase (Invitrogen) and two reporter sequence-specific primers. The PCR products were fluorescently labeled by primer extension with 6-arboxyfluorescein (6-FAM) 5'-labeled reporter sequence-specific primer (2 min at 95 C, 20 s at 68 C and 10 min at 72 C) and these products were digested with 5U of HpaI (New England Biolabs) for 2h at 37 C. The fragments were purified using Qiaquick PCR columns (Qiagen), analyzed on an ABI 3130xL genetic analyzer (Applied Biosystems) with peak positions identified by using a set of X-rhodamine (ROX)-labeled MapMarker1000 molecular weight standards (BioVentures). The raw capillary electrophoresis data was processed using Attagraph software (Attagene).
In the case of `O=C(O)c1cc[c]([Hg][Cl])cc1`, the call was inactive.
The same measure, in the same setting: to `CC(C)(C)C(O)C(Oc1ccc(-c2ccccc2)cc1)n1cncn1` (stereo not given) belongs “inactive”.
A word on the AC50: it is the midpoint of the concentration-response curve, whichever way the signal moves. For the compound `CC(Cc1ccc(C(C)(C)C)cc1)CN1C[C@@H](C)O[C@@H](C)C1` (stereo not given in full), the AC50 was 21 µM (active).
Consider `Nc1ccccc1C(=O)OCCc1ccccc1`, for which the result was inactive.
As to `COc1cc(OC)nc(Oc2cccc(Oc3nc(OC)cc(OC)n3)c2C(=O)O)n1`, the call was inactive.
The same measure, in the same setting: the entry for `O=C1C=CC(=O)C=C1` is “inactive”.
For the compound `CCOC(=O)COc1ccc(Cl)cc1Cl`, the compound was classed as inactive.
On the same count and under the same terms, to `COC(=O)c1ccccc1S(=O)(=O)NC(=O)Nc1nc(C)cc(C)n1` belongs “inactive”; to `COc1cc(OC)c(OC)cc1C=O`, “inactive”; to `O=S(=O)(O)OOS(=O)(=O)O`, “inactive”.
Regarding `C=CC(=O)OCC(CC)CCCC` (stereo not given), the call was inactive.
On the same count and under the same terms, to `c1ccc(P(c2ccccc2)c2ccccc2)cc1` belongs “inactive”; to `Nc1ccc(-c2ccc(N)c(N)c2)cc1N`, “inactive”.
Same read-out and setting: the entry for `CC(C)c1ccc(O)cc1` is “inactive”.
`CCC(C)c1cc([N+](=O)[O-])cc([N+](=O)[O-])c1OC(=O)C=C(C)C` (stereo not given): the compound was classed as inactive.
On the same count and under the same terms, the entry for `COC(C)(C)CCC[C@H](C)C/C=C/C(C)=C/C(=O)OC(C)C` is “inactive”.
Still for that read-out and setting: to `C#CC1(O)CCCCC1` belongs “inactive”.
Consider `C=CC(=O)OCCO`, for which the AC50 is 17.1 µM (active).
On to `c1cc(OCC2CO2)ccc1Cc1ccc(OCC2CO2)cc1` (stereo not given), for which the AC50 is 54.7 µM (active).
For `O=C(CCN1CC1)OCC(CO)(COC(=O)CCN1CC1)COC(=O)CCN1CC1`, the result was inactive.
Same read-out and setting: the entry for `COC(=O)COc1ccc(Cl)cc1Cl` is “inactive”; for `c1ccc2c(c1)CCCC2` it is “inactive”; for `CC(=O)/C=C/c1ccccc1` it is “inactive”.
For `O=[N+]([O-])c1cc(C(F)(F)F)c(Cl)c([N+](=O)[O-])c1Cl`, the AC50 was 3.71 µM (active).
`CC=Cc1ccc2c(c1)OCO2`: the compound was called inactive.
The same measure, in the same setting: to `COCC(=O)N(c1c(C)cccc1C)N1CCOC1=O` belongs “inactive”; to `CCN(CC)C(=S)S`, “inactive”.
The same measure, in the same setting: to `CN(C)CCC#N` belongs “inactive”; to `N#CCNCC#N`, “inactive”.
On the same count and under the same terms, the entry for `Oc1ccc(C2(c3ccc(O)cc3)c3ccccc3-c3ccccc32)cc1` is “inactive”; for `CCC(=O)c1ccc(Cl)cc1` it is “inactive”.
Take `O=[N+]([O-])C=Cc1ccccc1`: the concentration at half-maximal activity (AC50) is 34.7 µM (active).
Consider `N#Cc1cc(I)c(O)c(I)c1`, for which the call was inactive.
Same read-out and setting: to `Cc1ncc(C[n+]2csc(CCO)c2C)c(N)n1` belongs “inactive”.
Consider `CCCCCc1cc(O)cc(O)c1`, for which the result was inactive.
The same measure, in the same setting: to `Oc1cc(Cl)ccc1Cl` belongs “inactive”.
Same read-out and setting: the entry for `CCCOC(=O)c1ccccc1C(=O)OCCC` is “inactive”; for `[CH3][Sn]([CH3])([Cl])[Cl]` it is “inactive”.
Still for that read-out and setting: to `CCC(Br)(CC)C(=O)NC(N)=O` belongs “inactive”.
Regarding `CCCCCCCCCCCCCCCC[N+](C)(C)C`, the AC50 is 53.4 µM (active).
